HIV RNase H inh-1: HIV-1 RT RNase H inhibitors, primary screen, biochemical, fluorescence; inhibition, % at 10 µM; Gag-Pol polyprotein (Human immunodeficiency virus type 1 group M subtype B (isolate …; RT-RNase H RNA/DNA duplex cleavage; hit rate 1.9% among 65,000; AID 565, 2006; in the data active = inhibition above about 50%
HIV RNase H inh-2: HIV-1 RT RNase H inhibitors, retest, confirmation, biochemical | hit rate 39% among 1,000 | shares compounds with HIV RNase H inh-1 | inhibition, % at 10 µM | Recombinant RT RNase H, fluorescent RNA/DNA duplex cleavage; in the data active = inhibition above about 48%
The depositor's hits bear a star; ? = inconclusive. This is one part of a sample in which hits are shown more often than they occur.

SMILES | HIV RNase H inh-1 | others
CC1(C)Cc2c(C#N)c(N)sc(=S)c2CO1 | 82* | HIV RNase H inh-2=40
CCc1cc2c(CN3CCN(CC)CC3)cc(=O)oc2cc1O | -3
Cn1c(=O)oc2cc(S(=O)(=O)Nc3ccc4c(c3)OCO4)ccc21 | 17
CCN(CC)CCN1C(=O)C(=O)/C(=C(/O)c2ccc(C)cc2)C1c1cccnc1 (stereo not given) | -9
Oc1ccc(N2CCN(C(c3ccncc3)c3nnnn3C3CCCC3)CC2)cc1 (stereo not given) | 79* | HIV RNase H inh-2=?
CC(=O)N(CC(C)(C)CC=C(C)C)c1ccccc1 | -24
COC(=O)C(NC=O)C(O)(Cc1ccccc1)C(F)(F)F (stereo not given) | -4
CCCNC(=O)Cn1cnc2sc(C(=O)NCCN(CC)CC)c(C)c2c1=O | -3
COC(=O)CSc1nc2c(c(-c3ccc(C)o3)c1C#N)CCCC2 | -48
Cc1cc(NC(=O)CSc2nc3ccccc3c(=O)n2Cc2ccc(F)cc2)no1 | 68* | HIV RNase H inh-2=22
COc1ccc2cc(CN(Cc3cccnc3)S(=O)(=O)c3ccccc3)c(=O)[nH]c2c1 | -16
CN1CCN(C(c2cccc(C(F)(F)F)c2)c2nnnn2Cc2ccccc2)CC1 (stereo not given) | -1
CCn1cc(C(=O)O)c(=O)c2cnc(N3CCN(C(=O)Nc4ccccc4)CC3)nc21 | 0
COc1cc(NS(=O)(=O)c2ccc(NC(=O)COc3ccc(C)cc3)cc2)nc(OC)n1 | -5
CCOC(=O)C1C(=O)N(C(=O)c2cncc(Br)c2)CC1c1ccccc1 (stereo not given) | -4
CC(C)(C)c1csc(NC(=O)Cn2c(=O)oc3ccccc32)n1 | 88* | HIV RNase H inh-2=21
c1ccc(CNc2ccc3c(c2)ncn3C2CCCCC2)nc1 | 3
Cc1cc2nn(-c3ccccc3)nc2cc1NC(=O)c1cccs1 | -6
Cn1c(N)c(C(=O)COC(=O)Cn2cc(C(F)(F)F)ccc2=O)c(=O)n(C)c1=O | -1
CC(C(=O)N(C1CC1)C1(C(=O)Nc2ccccc2)CCCC1)N1C(=O)c2ccccc2C1=O (stereo not given) | 1
CCOC(=O)N1CCC(N2Cc3cccc(C(=O)NCc4ccccn4)c3C2=O)CC1 | -1
CCCCC1CC1C(=O)Nc1ccc(OC)c(OC)c1 (stereo not given) | -14
CCc1nnc(NC(=O)CSc2nc(-c3ccc(OC)cc3)ns2)s1 | 30
Cc1cc(-c2ccccc2)n(-c2ccc(C(=O)N3CCN(c4ncccn4)CC3)cc2)n1 | -9
CC(=O)Nc1nc2c(F)cccc2s1 | -7
SMILES | HIV RNase H inh-1 | others
c1ccc2c(c1)nnn2Cc1nnc2sc(-c3ccc4c(c3)OCCO4)nn12 | 91* | HIV RNase H inh-2=52*
COc1cc(OC)c(C2=NOC(C(=O)O)C2)cc1Cl (stereo not given) | 8
CCOc1ccc(N2CC(C(=O)Nc3ccccc3F)CC2=O)cc1 (stereo not given) | -7
CCOc1ccc(-c2nnc3ccc(SCC(=O)N4CCN(c5ccccc5)CC4)nn23)cc1 | -25
CCSc1nc(-c2ccc(OC)cc2)n(-c2nc3ccccc3s2)n1 | 10
CSC1=NCCN1C(=O)Cc1cccs1 | -14
Cc1cc(NC(=O)CN2C(=O)C3CC=CCC3C2=O)no1 (stereo not given) | -3
CCSc1nc2c(c(=O)[nH]c(=O)n2C)n1Cc1ccc(Cl)cc1 | -3
COC(=O)c1oc2ccc(Br)cc2c1NC(=O)c1ccccc1 | 59* | HIV RNase H inh-2=76*
COCCN1CSC(=S)N(Cc2ccco2)C1 | 63* | HIV RNase H inh-2=-8
COc1ccc(CNC(=O)c2cnn3c(C(F)F)cc(C)nc23)cc1OC | -14
CCOC(=O)c1[nH]c(=O)[nH]c1COC(=O)c1cc2ccccc2o1 | -16
O=C1c2ccccc2CC1Sc1nnc(-c2ccncc2)o1 (stereo not given) | 46
CCOC(=O)c1cn(CC(=O)Nc2ccc3c(c2)OCCO3)nn1 | -6
CCOC(=O)c1c(N)ssc1=S | 85* | HIV RNase H inh-2=?
O=C(c1ccco1)N1CCC(c2nc(-c3ccc(F)cc3)no2)CC1 | -7
COCCn1c(SC(C)C(=O)Nc2ccc3c(c2)OCCO3)nc2ccccc2c1=O (stereo not given) | 1
CCCCn1c(SCC(=O)Nc2cc(C)on2)nc2ccccc2c1=O | 34
CCOC(=O)CCc1c(C)nc(SCCN2CCCC2)c(C#N)c1C | 4
COC(=O)c1c(N)sc(C(=O)N2CCOCC2)c1C | 0
COc1ccc(C)cc1Cn1c(S(C)(=O)=O)nc2ccccc21 | -63
CC(C)OC(=O)c1nnn(-c2nonc2N)c1CN1CCCCCC1 | -6
Cc1nc(N2CCCCC2)c2sc(=S)n(C)c2n1 | -11
O=C(CN1CCOc2ccccc21)N1CCCC1 | -7
COc1ccc(-n2nnnc2S(=O)(=O)CC(=O)N2CCCCC2)cc1 | 29
SMILES | HIV RNase H inh-1 | others
O=C(CN1CCCCC1)Nc1cccc(Br)c1 | -24
O=C(Nc1cnn(Cc2ccc(F)cc2)c1)c1cc2nc(-c3ccco3)cc(C(F)(F)F)n2n1 | 59* | HIV RNase H inh-2=26
c1coc(-c2nnc3sc(C4CCCCC4)nn23)c1 | 75* | HIV RNase H inh-2=?
CC1Cc2nc(SCC(=O)Nc3ccc(F)cc3F)n(C)c(=O)c2S1 (stereo not given) | -11
O=C(Nc1ccc(Cl)cc1)Nc1ccc(N2CCOCC2)cc1 | 7
COc1ccc(CNC(=O)C(OC(C)=O)c2ccccn2)cc1 (stereo not given) | -6
CCOC(=O)CSC1=NC(=O)CS1 | 6
O=c1c2ccccc2[se]n1-c1ccccc1 | 94* | HIV RNase H inh-2=67*
Cn1cnc2c(sc3nc(N4CCOCC4)c4c(c32)CC(C)(C)OC4)c1=O | -38
Cc1ccc(C)n1-c1ccc(C(=O)NCC2CCCO2)cc1 (stereo not given) | -7
CCOC(=O)N1CCC(N2C(=O)c3ccccc3C2Nc2cc(C(=O)OC)cc(C(=O)OC)c2)CC1 (stereo not given) | -3
O=S(=O)(c1ccc(NCCc2c[nH]c3ccccc23)nc1)N1CCOCC1 | -33
Cc1ccc2cc(CN(C(=O)c3ccco3)c3ccccc3C)c(=O)[nH]c2c1 | 70* | HIV RNase H inh-2=39
COc1ccc(OC)c(N2C(=O)CC(C(C)c3ccccc3)C2=O)c1 (stereo not given) | 7
COC(=O)c1ccccc1NC(=O)N1CCN(C(=O)c2ccco2)CC1 | -22
Cc1ccc(NC(=O)c2ccc(OC(=O)c3ccco3)cc2)cc1 | 25
COC(=O)C1=CN(C)C=C(C(=O)OC)C1c1ccc(O)c(OC)c1 | -14
COc1cc(/C=N/n2cnnc2)ccc1OC(=O)N(C)C | -1
O=C(Nc1ccc(C(=O)Oc2ccccc2)c(O)c1)c1ccco1 | -2
COc1ccccc1N1C(=O)CC(Sc2ncccc2C(=O)O)C1=O (stereo not given) | 14
CSc1nc2c(cnn2-c2ccc(C)c(C)c2)c(=O)[nH]1 | 3
CC(=O)Nc1nc(=S)ss1 | 64* | HIV RNase H inh-2=39
COc1ccc(OC)c(C(=O)CSc2nnc(-c3cccnc3)n2C)c1 | 5
CC(=O)Nc1ccc2c(c1)nc(CCN1CCN(C)CC1)n2C | 3
Cc1cc(CN2CCOCC2)c(O)c(C2(C)CCCCC2)c1 | 1
